Measured values reported in the supplement of paper PMC10849652.
Of roughly 8,800 targets only a part is listed; those with a hit were picked by preference. About 0.5% of all pairs of compound and target were hits. Values without a mark were called inactive.

Columns and labels:
Assay in all cases: log2 fold change, soluble protein after heating vs DMSO (PISA); higher = thermal stabilisation; K562 lysate, 10 uM; active = over 0.2 and 3.5 SD of the protein, either way, in both replicates (recomputed)
[1] = compound: C1=CC=C(C=C1)[C@H](COC2=CC3=C(C=C2)NC(=O)N3)NC(=O)C4=CC=CN(C4=O)CC5=CC(=C(C=C5)F)F
How it was run: (§1)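 Log-two fold change in thermal stability relative to solvent controls is reported from duplicates. For each sample, crude K562 extract from dounce-homogenised pellets in PBS pH 7.4 with 1 mM MgCl2, at 1 mg/mL protein, was treated with 10 μM compound for 30 min. Aliquots heated for 3 min across 48°C-58°C were pooled, brought to 0.5% NP-40 at 4°C and cleared at 21,000xg for 90 min. The supernatant was quantified by TMTpro 16plex LC-MS/MS with channel sums equalised.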

[2] = compound: CC1=C(SC2=C1C(=N[C@H](C3=NN=C(N32)C)CC(=O)N)C4=CC=C(C=C4)Cl)C
How it was run: as §1

[3] = compound: CC1=C2C(=CC=C1)N=C(N(C2=O)C3=CC=CC=C3C)CN4C=NC5=C(N=CN=C54)N
How it was run: as §1

[4] = compound: Cc1sc2c(c1C)C(c1ccc(Cl)cc1)=N[C@@H](CC(=O)OC(C)(C)C)c1nnc(C)n1-2
How it was run: as §1

[5] = compound: c1ccc([C@@H]2C[C@H]2NC2CCNCC2)cc1
How it was run: as §1

UniProt Q6ZNJ1, sequence (Q6ZNJ1 whole entry, looked up): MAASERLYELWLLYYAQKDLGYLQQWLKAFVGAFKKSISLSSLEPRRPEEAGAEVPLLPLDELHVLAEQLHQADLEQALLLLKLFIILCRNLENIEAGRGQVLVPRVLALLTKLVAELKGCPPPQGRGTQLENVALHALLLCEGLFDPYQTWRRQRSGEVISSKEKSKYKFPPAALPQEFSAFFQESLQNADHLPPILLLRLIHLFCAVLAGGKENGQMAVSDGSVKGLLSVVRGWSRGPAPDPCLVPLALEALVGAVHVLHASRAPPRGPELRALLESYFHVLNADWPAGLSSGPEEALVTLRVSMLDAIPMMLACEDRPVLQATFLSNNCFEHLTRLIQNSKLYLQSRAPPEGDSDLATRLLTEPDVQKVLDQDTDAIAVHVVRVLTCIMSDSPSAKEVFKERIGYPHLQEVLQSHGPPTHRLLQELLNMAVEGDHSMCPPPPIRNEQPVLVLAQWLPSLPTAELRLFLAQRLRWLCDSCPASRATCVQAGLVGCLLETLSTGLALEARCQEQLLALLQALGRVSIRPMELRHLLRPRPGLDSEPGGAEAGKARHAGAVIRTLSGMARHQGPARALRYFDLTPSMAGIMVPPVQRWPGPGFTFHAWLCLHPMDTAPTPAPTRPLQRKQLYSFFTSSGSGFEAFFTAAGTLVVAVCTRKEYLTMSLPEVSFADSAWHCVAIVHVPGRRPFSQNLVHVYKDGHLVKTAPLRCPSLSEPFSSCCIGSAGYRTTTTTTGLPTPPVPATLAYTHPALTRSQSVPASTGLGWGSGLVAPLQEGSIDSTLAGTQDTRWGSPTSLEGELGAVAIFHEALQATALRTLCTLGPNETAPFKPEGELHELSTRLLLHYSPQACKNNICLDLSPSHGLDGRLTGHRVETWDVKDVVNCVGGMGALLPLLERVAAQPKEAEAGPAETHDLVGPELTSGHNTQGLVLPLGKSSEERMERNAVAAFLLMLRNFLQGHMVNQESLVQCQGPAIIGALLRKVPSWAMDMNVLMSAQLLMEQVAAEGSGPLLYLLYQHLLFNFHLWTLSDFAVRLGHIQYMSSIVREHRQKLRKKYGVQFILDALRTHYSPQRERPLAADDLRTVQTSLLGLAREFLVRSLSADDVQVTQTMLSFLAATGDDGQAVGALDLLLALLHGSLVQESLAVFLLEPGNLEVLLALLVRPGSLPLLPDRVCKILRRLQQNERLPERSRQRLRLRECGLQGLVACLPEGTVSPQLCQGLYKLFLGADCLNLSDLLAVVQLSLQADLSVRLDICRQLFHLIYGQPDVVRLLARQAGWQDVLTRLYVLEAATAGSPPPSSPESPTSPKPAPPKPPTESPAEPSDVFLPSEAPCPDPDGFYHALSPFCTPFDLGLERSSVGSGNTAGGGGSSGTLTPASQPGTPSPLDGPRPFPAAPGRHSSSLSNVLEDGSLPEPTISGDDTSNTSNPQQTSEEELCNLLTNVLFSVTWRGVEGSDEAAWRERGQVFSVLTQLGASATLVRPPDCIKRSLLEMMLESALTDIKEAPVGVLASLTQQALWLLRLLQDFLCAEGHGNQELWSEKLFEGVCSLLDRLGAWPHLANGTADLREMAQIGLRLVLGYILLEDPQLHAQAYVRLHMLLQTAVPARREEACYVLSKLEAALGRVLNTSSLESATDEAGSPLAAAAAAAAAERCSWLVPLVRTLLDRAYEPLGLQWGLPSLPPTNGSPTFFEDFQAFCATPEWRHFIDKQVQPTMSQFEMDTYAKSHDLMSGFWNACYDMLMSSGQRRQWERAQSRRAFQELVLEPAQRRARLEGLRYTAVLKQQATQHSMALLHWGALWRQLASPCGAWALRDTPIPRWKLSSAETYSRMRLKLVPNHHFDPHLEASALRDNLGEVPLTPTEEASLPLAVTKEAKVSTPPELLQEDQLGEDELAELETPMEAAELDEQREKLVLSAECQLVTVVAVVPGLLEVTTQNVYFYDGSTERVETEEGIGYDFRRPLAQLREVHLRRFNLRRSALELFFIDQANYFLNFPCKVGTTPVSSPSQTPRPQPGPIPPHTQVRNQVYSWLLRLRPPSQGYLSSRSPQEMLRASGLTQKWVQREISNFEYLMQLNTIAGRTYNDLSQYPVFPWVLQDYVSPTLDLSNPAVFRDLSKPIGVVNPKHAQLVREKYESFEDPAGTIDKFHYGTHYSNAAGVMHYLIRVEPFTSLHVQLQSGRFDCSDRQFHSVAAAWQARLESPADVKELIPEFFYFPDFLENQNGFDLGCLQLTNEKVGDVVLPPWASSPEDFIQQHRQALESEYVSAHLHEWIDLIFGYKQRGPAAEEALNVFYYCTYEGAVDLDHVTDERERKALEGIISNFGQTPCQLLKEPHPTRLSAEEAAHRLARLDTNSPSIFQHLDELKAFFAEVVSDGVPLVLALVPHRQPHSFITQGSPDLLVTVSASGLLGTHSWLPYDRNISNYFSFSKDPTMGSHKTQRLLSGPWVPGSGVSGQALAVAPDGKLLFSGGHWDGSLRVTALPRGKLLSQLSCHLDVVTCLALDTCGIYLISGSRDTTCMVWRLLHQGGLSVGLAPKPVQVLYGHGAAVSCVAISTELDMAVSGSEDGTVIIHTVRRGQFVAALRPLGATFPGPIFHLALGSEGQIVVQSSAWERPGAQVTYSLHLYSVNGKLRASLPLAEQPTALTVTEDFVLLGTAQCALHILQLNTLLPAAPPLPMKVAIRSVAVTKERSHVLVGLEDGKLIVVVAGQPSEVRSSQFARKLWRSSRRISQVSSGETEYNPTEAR
UniProt Q86W56, sequence (Q86W56 whole entry, looked up): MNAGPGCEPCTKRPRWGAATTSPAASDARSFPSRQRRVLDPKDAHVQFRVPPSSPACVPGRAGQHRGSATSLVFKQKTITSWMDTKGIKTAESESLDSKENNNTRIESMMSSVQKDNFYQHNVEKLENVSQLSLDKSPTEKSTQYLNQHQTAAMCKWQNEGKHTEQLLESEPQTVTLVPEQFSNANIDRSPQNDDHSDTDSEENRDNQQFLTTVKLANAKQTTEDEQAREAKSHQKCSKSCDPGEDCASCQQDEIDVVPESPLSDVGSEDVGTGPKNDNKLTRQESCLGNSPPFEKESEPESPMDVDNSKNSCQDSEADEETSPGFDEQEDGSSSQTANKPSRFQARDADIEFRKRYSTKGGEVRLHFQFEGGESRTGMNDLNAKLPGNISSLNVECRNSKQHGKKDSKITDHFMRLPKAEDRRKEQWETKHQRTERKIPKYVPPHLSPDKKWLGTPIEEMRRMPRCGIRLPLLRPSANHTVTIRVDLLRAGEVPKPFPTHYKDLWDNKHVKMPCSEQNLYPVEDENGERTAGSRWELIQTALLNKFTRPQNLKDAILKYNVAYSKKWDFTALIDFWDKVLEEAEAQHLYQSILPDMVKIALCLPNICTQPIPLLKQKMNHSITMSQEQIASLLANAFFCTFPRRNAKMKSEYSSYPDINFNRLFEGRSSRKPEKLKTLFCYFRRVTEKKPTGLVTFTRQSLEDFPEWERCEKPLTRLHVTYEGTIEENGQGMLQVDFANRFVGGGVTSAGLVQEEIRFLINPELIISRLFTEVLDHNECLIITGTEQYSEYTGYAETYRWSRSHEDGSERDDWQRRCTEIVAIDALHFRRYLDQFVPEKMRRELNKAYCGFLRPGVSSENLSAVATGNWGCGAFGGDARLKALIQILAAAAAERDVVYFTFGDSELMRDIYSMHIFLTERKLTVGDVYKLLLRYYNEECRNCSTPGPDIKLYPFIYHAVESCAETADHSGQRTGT
UniProt Q147X3, sequence (Q147X3 whole entry, looked up): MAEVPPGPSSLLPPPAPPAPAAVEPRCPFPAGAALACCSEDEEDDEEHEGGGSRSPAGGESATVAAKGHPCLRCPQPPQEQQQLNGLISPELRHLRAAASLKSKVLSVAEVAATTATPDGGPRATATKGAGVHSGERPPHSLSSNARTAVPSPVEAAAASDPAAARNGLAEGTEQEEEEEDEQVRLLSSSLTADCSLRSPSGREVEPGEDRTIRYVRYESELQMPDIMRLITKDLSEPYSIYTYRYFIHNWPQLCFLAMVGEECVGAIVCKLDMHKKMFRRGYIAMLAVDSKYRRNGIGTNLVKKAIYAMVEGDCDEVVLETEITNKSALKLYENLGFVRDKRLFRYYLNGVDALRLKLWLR
UniProt Q9UBD5, sequence (Q9UBD5 whole entry, looked up): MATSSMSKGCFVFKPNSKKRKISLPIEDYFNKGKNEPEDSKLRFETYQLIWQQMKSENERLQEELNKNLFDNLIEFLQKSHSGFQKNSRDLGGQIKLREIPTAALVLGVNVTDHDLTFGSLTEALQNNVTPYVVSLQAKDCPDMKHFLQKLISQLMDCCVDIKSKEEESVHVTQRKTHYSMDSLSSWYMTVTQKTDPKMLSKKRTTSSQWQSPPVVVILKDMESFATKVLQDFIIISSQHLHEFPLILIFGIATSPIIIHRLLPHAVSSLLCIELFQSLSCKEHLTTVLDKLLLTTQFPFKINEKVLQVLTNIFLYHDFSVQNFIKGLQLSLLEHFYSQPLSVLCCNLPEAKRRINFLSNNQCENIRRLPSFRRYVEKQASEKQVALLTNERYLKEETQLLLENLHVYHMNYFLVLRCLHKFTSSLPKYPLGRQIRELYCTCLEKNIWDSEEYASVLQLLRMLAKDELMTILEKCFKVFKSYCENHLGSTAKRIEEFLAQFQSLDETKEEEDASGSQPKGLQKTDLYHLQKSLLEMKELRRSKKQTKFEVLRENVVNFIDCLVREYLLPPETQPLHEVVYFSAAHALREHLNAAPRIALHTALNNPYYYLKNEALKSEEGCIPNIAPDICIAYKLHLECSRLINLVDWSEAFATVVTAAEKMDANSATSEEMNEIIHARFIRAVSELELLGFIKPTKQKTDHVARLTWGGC
UniProt Q8TDX7, sequence (Q8TDX7 whole entry, looked up): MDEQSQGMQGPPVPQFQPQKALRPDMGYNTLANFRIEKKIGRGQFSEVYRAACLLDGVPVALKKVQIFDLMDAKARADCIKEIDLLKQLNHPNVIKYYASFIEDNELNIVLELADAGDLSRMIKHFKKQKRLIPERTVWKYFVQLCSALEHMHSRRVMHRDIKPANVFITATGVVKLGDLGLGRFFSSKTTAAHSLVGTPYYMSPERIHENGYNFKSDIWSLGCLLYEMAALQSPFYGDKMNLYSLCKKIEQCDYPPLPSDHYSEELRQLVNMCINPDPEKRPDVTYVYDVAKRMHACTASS

Target	log2 fold change [1]	log2 fold change [2]	log2 fold change [3]	log2 fold change [4]	log2 fold change [5]
NAA30 (UniProt Q147X3)	0	0.018	0.033	0.02	-0.013
NELFA (UniProt Q9H3P2)	-0.055	0.033	-0.022	-0.037	0.054
NEK7 (UniProt Q8TDX7)	0.03	-0.032	-0.004	-0.076	0.026
PARG (UniProt Q86W56)	-0.011	-0.006	-0.005	-0.004	0.091
NCK1 (UniProt P16333)	0.018	0	0.022	0.003	0.049
NBEAL2 (UniProt Q6ZNJ1)	-0.047	0.055	0.015	-0.029	0.044
ORC3 isoform 2 (UniProt Q9UBD5)	0.005	-0.031	0.014	0.021	0.047
NOC2L (UniProt Q9Y3T9)	0.004	-0.019	0.009	0.324 (active)	-0.012
PARD3 (UniProt Q8TEW0)	0.078	0.063	-0.028	0.09	-0.024
NCAPH (UniProt Q15003)	-0.025	0.015	0.021	-0.023	0.024
NELFCD (UniProt Q8IXH7)	-0.035	0.023	0.018	0.003	0.025
MTOR (UniProt P42345)	-0.022	0.004	0.013	0.014	0.029
